Data: PubChem BioAssay (Tox21)
Results filed as inconclusive are left out. Active and inactive are the calls of the source. The call rests on the fitted dose curve; in most records, active means well fitted activation curve with a large enough effect in the signal ratio in the repeat runs (not every such curve was filed as active); inconclusive means weak or mixed curves, or effect the other way; inactive means flat fitted curve, though single readings scatter; the % refers to the signal ratio. Residues, ends and D or L forms follow the SMILES beside them.

Assay: qHTS assay to identify small molecule agonists of the endoplasmic reticulum stress response signaling pathway (AID 1159516)
Details: ESRE-bla HeLa, ER stress beta-lactamase reporter, 5 h; series mostly up to 61 µM
Text: National Center for Advancing Translational Sciences [NCATS]
NIH Chemical Genomics Center [NCGC]
U.S. Environmental Protection Agency [EPA]
National Institutes of Environmental Health Sciences [NIEHS]
National Toxicology Program [NTP]
U.S. Food and Drug Administration [FDA]
Endoplasmic Reticulum (ER) plays an important role in cellular signaling, protein folding/maturation, stress response, lipid biosynthesis, calcium storage and release etc. Under stress conditions, proteins in ER misfold or unfold, and leading to the expression of ER stress responsive genes. ER stress has been associated with a variety of pathophysiological conditions such as cancer, inflammation, neurodegenerative diseases, diabetes, ischemic heart disease etc. To identify the compounds that induce ER stress response, an ER stress reporter cell line, CellSensor ESRE-bla HeLa (Life Technologies, Carlsbad, CA) containing a beta-lactamase reporter gene under control of the Endoplasmic reticulum Stress Response Element (ESRE) was used to screen Tox21 10K compound library.
Tox21 Assay Protocol Summary:
ESRE-bla HeLa cells were dispensed at 1,500 cells/6 uL of assay medium per well into black wall/clear-bottom 1536-well plates using a Multidrop Combi (ThermoFisher Scientific, Waltham, MA) dispenser. After the assay plates were incubated at 37 C and 5% CO2 for an overnight, 23 nL of compounds dissolved in DMSO, positive controls or DMSO only was transferred to the assay plate by a Pintool station (Kalypsys, San Diego, CA). The assay plates were incubated at 37 C and 5% CO2 for 5 hr. One uL of LiveBLAzer B/G FRET substrate (Life Technologies) was added using a Flying Reagent Dispenser (Aurora Discovery, San Diego, CA) and the plates were incubated at room temperature for 2 hr. Fluorescence intensity (405 nm excitation, 460 nm and 530 nm emissions) was measured using an Envision plate reader (PerkinElmer, Shelton, CT).

**Q.** For `O=c1ccc2ccccc2o1`, which outcome is on record?
**A.** inactive

**Q.** With `CC(=O)OCC(COC(C)=O)OC(C)=O` as the compound, how does the outcome read?
**A.** inactive

**Q.** Which outcome does the source give for `CCCC(O)C(CC)CO` (stereo not given) here?
**A.** inactive

**Q.** With `NC(N)=O` as the compound, how does the outcome read?
**A.** inactive

**Q.** For `O=C(O)CCCCCCCC(=O)O`, which outcome is on record?
**A.** inactive

**Q.** For `O=C(O)CCCCC(=O)O`, which outcome is on record?
**A.** inactive

**Q.** For `O=C(O)c1cccc([N+](=O)[O-])c1`, which outcome is on record?
**A.** inactive

**Q.** Which outcome does the source give for `O=NO` here?
**A.** inactive

**Q.** For `C1N2CN3CN1CN(C2)C3`, which outcome is on record?
**A.** inactive

**Q.** Which outcome does the source give for `COC(=O)[C@H](Cc1ccccc1)NC(=O)[C@@H](N)CC(=O)O` (H-Asp-Phe-OMe) here?
**A.** inactive

**Q.** With `NNC(=O)c1ccncc1` as the compound, how does the outcome read?
**A.** inactive

**Q.** Which outcome does the source give for `COc1ccc2[nH]cc(CCNC(C)=O)c2c1` here?
**A.** inactive

**Q.** Which outcome does the source give for `Cc1ccc(C)c(OCCCC(C)(C)C(=O)O)c1` here?
**A.** inactive

**Q.** With `CCCCC(CC)COC(=O)/C=C/c1ccc(OC)cc1` (stereo not given) as the compound, how does the outcome read?
**A.** inactive

**Q.** With `Cc1cn([C@H]2C[C@H](N=[N+]=[N-])[C@@H](CO)O2)c(=O)[nH]c1=O` as the compound, how does the outcome read?
**A.** inactive

**Q.** Which outcome does the source give for `c1ccc2[nH]ccc2c1` here?
**A.** inactive

**Q.** For `Nc1ccn([C@H]2CC[C@@H](CO)O2)c(=O)n1`, which outcome is on record?
**A.** inactive

**Q.** Which outcome does the source give for `CC(O)C(=O)O` (stereo not given) here?
**A.** inactive

**Q.** With `NC(=O)c1cnccn1` as the compound, how does the outcome read?
**A.** inactive

**Q.** For `COc1c2occc2cc2ccc(=O)oc12`, which outcome is on record?
**A.** inactive

**Q.** With `CCCCOC(=O)CC(CC(=O)OCCCC)(OC(C)=O)C(=O)OCCCC` as the compound, how does the outcome read?
**A.** inactive

**Q.** Which outcome does the source give for `O=C(O)c1cccnc1` here?
**A.** inactive

**Q.** With `Cc1cc(=O)n(-c2ccccc2)n1C` as the compound, how does the outcome read?
**A.** inactive

**Q.** With `CCCC(CCC)C(=O)O` as the compound, how does the outcome read?
**A.** inactive

**Q.** Which outcome does the source give for `Nc1ccc(S(=O)(=O)Nc2nccs2)cc1` here?
**A.** inactive

**Q.** Which outcome does the source give for `NC(=O)c1ccccc1O` here?
**A.** inactive

**Q.** With `Cc1ccc(S(=O)(=O)NC(=O)NN2CCCCCC2)cc1` as the compound, how does the outcome read?
**A.** inactive

**Q.** Which outcome does the source give for `NC(=O)NC1NC(=O)NC1=O` (stereo not given) here?
**A.** inactive

**Q.** With `NC(N)=NC(=O)c1nc(Cl)c(N)nc1N` as the compound, how does the outcome read?
**A.** inactive

**Q.** With `Nc1ccc(C(=O)O)cc1` as the compound, how does the outcome read?
**A.** inactive

**Q.** Which outcome does the source give for `CCOc1ccc(NC(=O)CC(C)O)cc1` (stereo not given) here?
**A.** inactive

**Q.** Which outcome does the source give for `CCCCCCCCCCCCCCCC(=O)O` here?
**A.** inactive

**Q.** With `CNC[C@H](O)c1cccc(O)c1` as the compound, how does the outcome read?
**A.** inactive

**Q.** For `CCCNC(=O)NS(=O)(=O)c1ccc(Cl)cc1`, which outcome is on record?
**A.** inactive

**Q.** For `O=C(c1ccccc1)C(O)c1ccccc1` (stereo not given), which outcome is on record?
**A.** inactive

**Q.** For `O=C1CN(/N=C/c2ccc([N+](=O)[O-])o2)C(=O)N1`, which outcome is on record?
**A.** inactive

**Q.** Which outcome does the source give for `O=c1cc[nH]c(=S)[nH]1` here?
**A.** inactive

**Q.** With `C[C@]12C=CC(=O)C=C1CC[C@@H]1[C@@H]2[C@@H](O)C[C@@]2(C)[C@H]1CC[C@]2(O)C(=O)CO` as the compound, how does the outcome read?
**A.** inactive

**Q.** For `O=C(C1CCCCC1)N1CC(=O)N2CCc3ccccc3C2C1` (stereo not given), which outcome is on record?
**A.** inactive

**Q.** With `Oc1ccc(/C=C/c2cc(O)cc(O)c2)cc1` as the compound, how does the outcome read?
**A.** inactive
